KAT2A inh = qHTS Assay for Inhibitors of GCN5L2; AID 504327, 2011; GCN5L2 HAT assay, ThioGlo1 CoA-SH fluorescence; 390,000 tested, 0.21% active; Potency, µM (doses to about 58.9 µM), inactives show at the top dose activity change, negative = inhibition, most hits filed as inhibitors; further: potency means the concentration at half of the fitted maximal effect
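qHTS, 1536-well. 20nM enzyme, pH 7.5 HEPES/EDTA/Tween-20 buffer; 15 min compound preinc., RT. Start: 75uM H3(1-25), 70uM AcCoA, 50uM ThioGlo1. Read Ex340/Em540 at t=0 (autofluorescence flag) and t=20 min.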
Tb PGK inh = qHTS Assay to Find Inhibitors of Phosphoglycerate Kinase; Phosphoglycerate kinase, glycosomal (Trypanosoma brucei brucei), P07378; PGK/GAPDH coupled, Kinase-Glo luminescence, 60 min; Potency, µM (highest dose often 57.5 µM), inactives show at the top dose activity change, negative = inhibition, most hits filed as inhibitors; 380,000 tested, 0.043% active; further: potency means the concentration at half of the fitted maximal effect; nearly all actives have a fitted effect of over 60% in size
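Recombinant glycosomal PGK reaction used 1,3-bisphosphoglycerate generated in-well by GAPDH (100nM final) in 100mM TEA pH 7.6, 5mM MgCl2, 0.01% Tween-20. After 60 minutes at room temperature, ATP was read by Kinase-Glo Plus luminescence end-point.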
PI5P4Ka inh = qHTS for Inhibitors of phosphatidylinositol 5-phosphate 4-kinase (PI5P4K); 330,000 tested, 1.2% active; PI5P4Kalpha enzyme, ADP-Glo luminescence, 60 min; active compounds read low; max response, %; active means max response of -50% or lower; inconclusive means between -30% and -50%; inactive means -30% or higher; further: value at the top dose of about 77 µM
Target sequence (P48426 whole entry, looked up): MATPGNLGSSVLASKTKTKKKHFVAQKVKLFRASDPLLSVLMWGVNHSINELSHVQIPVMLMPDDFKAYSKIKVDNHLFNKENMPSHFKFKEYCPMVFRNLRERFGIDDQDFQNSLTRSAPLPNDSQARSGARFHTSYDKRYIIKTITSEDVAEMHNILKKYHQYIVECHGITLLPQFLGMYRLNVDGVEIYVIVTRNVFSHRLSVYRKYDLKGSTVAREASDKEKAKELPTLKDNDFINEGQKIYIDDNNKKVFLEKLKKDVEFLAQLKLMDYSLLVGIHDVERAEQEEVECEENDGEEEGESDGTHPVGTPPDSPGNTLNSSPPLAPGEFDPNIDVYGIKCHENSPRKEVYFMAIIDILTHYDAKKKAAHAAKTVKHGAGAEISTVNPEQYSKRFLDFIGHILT
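Compounds were pin-transferred onto PI5P4Kalpha and substrate in HEPES pH 7.4 buffer with EGTA, CHAPS and 5% DMSO. ATP (5 microM final) started the reaction, which ran 60 minutes at room temperature before ADP-Glo detection.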
Pin1 inh = qHTS Assay to Find Inhibitors of Pin1. Peptidyl-prolyl cis-trans isomerase NIMA-interacting 1 (Homo sapiens), Q13526. Pin1 FP peptide displacement, HiFluor488, 10 min. Potency, µM (titrated, usually from 115 µM), for inactives: at the top dose activity, negative = inhibition, most hits filed as inhibitors. 390,000 tested, 0.009% active; active means well fitted inhibition curve with a large enough effect in the polarisation, with a control signal flat, not every such curve was filed as active; inconclusive means small, poorly fitted or top-dose-only effect, or effect the other way, or a change in a side signal; inactive means no such curve, though single readings can be large or run the other way; the % refers to the polarisation; further: potency means the concentration at half of the fitted maximal effect
RGS12 GoLoco inh = qHTS Assay for Inhibitors of RGS12 GoLoco Motif Activity (Red Fluorophore) | Guanine nucleotide-binding protein G(i) subunit alpha-1 (Homo sapiens), P63096 | Gai1:RGS12 GoLoco peptide FP, rhodamine, 10 min | Potency, µM (titrated, usually from 61.6 µM), without a hit: top-dose activity, negative = inhibition, hits mostly inhibitors | 230,000 tested, 0.44% active | AID 880, 2007; active means well fitted inhibition curve with a large enough effect, not every such curve was filed as active; inactive means no such curve, though single readings can be large or run the other way; further: potency means the concentration at half of the fitted maximal effect; nearly all actives have a fitted effect of over 30% in size
PI4K2A block = qHTS for small molecular inhibitors of PI4K2A | Phosphatidylinositol 4-kinase type 2-alpha (Homo sapiens), Q9BTU6 | purified PI4K2A, ADP-Glo luminescence, 1 h; active compounds read low | activity change, negative = inhibition, % at 76.9 µM | 420,000 tested, 0.13% active | AID 1346378, 2018; in the data active means activity change below about -50%; inconclusive means mostly about -30% to -49%;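 further: -100% = wells without enzyme as full effect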
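Compounds are screened against recombinant PI4K2A using PI as substrate and ATP, the latter dispensed at 300 microM. Reactions run one hour at ambient temperature before ADP-Glo detection; full inhibition defined by wells lacking enzyme.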
* marks the source's active call; other numbers are inactive results; i = inactive; ? = inconclusive; . = no result shown; ! = not confirmed by another sample; [ ] = another dose, or the depositor's remark. Hits are enriched below; roughly 1.2% of the tested compounds scored in any of these assays. Unless noted, the call rests on the fitted dose curve; in most records, active means well fitted curve in the direction sought with a large enough effect; inconclusive means small, poorly fitted or top-dose-only effect, or another doubt; inactive means no such curve, though single readings can be large; an effect the other way counts as inactive or inconclusive. Unless noted, on the % scale 0 is the no-effect control and ±100 the full control effect.

SMILES	KAT2A inh	Tb PGK inh	PI5P4Ka inh	Pin1 inh	RGS12 GoLoco inh	PI4K2A block
O=C(Nc1ccc(N2CCCCC2)cc1)c1ccccn1	-7%	?	-24	-4%	-17%	-65*
Cc1ccc(C2=NS(=O)(=O)N(C)C(C(=O)N3CCOCC3)=C2)cc1	10µM*	-6%	10	-3%	.	-2
O=C(CSc1ncnc2nc[nH]c12)c1ccc(Cl)cc1	?	-3%	-55*	0%	.	4
COc1ccc(/C=N/Nc2snc(SC)c2C#N)cc1OC	-3%	-4%	-1	?	-4%	-54*
Nc1ccc(S(=O)(=O)Nc2nccs2)cc1N=Nc1ccccc1[N+](=O)[O-]	.	?	-103*	.	.	-7
O=C(CCN1C(=O)C2C3C=CC(C3)C2C1=O)Nc1ccc(F)cc1 (stereo unspecified)	-24%	-3%	8	-1%	8%	-7
O=C(CSc1ccsc1[N+](=O)[O-])N1CCN(c2ccccc2)CC1	-28%	-8%	-57*	?	12%	-11
CCc1nc2c(OCc3ccc(C(F)(F)F)cc3)cccn2c1N(C)C(=O)c1ccc(C)cc1	.	.	-2	.	.	-3
Cc1ccn2c(=O)nc(SCC(=O)c3ccccc3)nc2c1	-17%	6%	-62*	?	.	-10
COc1ccccc1CNC(=O)C[C@H]1CC[C@H]2[C@@H](COc3ccc(NC(=O)Nc4ccccc4)cc3C(=O)N2C)O1	.	.	.	.	.	1
N#Cc1c(Nc2cccc(F)c2)sc2c(O)cc(=O)[nH]c12	?	-8%	-76*	?	54%	-4
O=C(Nc1ccccc1)c1cc(C2CCCCN2C(=O)c2ccccc2)on1 (stereo unspecified)	.	.	1	.	.	-3
COc1cccc(/C(O)=C/c2nc3ccc(C(=O)NCCc4ccc(Cl)cc4)cc3[nH]c2=O)c1	-2%	1%	-93*	?	149%	0
CC(C)Oc1ccc(S(=O)(=O)N2CCOCC2)cc1NC(=O)CN1C(=O)c2ccccc2C1=O	.	i	3	3%	.	2
COc1ccc2[nH]cc(CCNC(=O)c3ccc4ccccc4n3)c2c1	-4%	-1%	1	0%	.	0
Cc1cc(O)c(C(C)C)cc1N=Nc1ccccc1C(=O)O	-6%	2%	-57*	71%	76%	0
Cc1cccc(C(=O)OCC(=O)c2ccc(CC(=O)N3CCOCC3)s2)c1C	-17%	-16%	-60*	3%	.	-12
C/C=C\C=C/C(=O)Nc1cccc(C2=NOC3(C2)C[C@@H](C(N)=O)N(C(=O)c2ccc(Cl)cc2)C3)c1 (stereo partly specified)	34%	4%	-66*	9%	-8%	0
COc1ccc(-c2ccc(SC)nn2)cc1	-20%	?	?	-1%	-2%	-72*
COc1ccccc1NC(=O)CSc1nnc(CCC(=O)Nc2ccccc2F)n1C	35µM*	-9%	1	2%	4%	1
O=C(Nc1ncc([N+](=O)[O-])s1)c1cccc([N+](=O)[O-])c1	-19%	-5%	-6	8%	1%	-4
O=C(Nc1ncc2c(n1)-c1ccccc1CC2)c1ccc(Cl)cc1	-6%	-1%	.	-1%	13%	-3
CC(=O)Nc1ccc(S(=O)(=O)Nc2nc3ccccc3nc2Nc2ccc(C(=O)O)c(O)c2)cc1	?	?	-71*	.	.	-11
CC1CN(C2CCN(C(=O)c3cccc(Cl)c3)CC2)CC(C)O1 (stereo unspecified)	-2%	-14%	0	-1%	1%	2
Cc1c(C=Nc2ccc(S(=O)(=O)CCO)cc2)c(O)[nH]c(=O)c1C#N	.	-3%	-78*	?	.	-13
CCN(c1ccc(OC)cc1)S(=O)(=O)c1nnc(NC(=O)c2ccco2)s1	-7%	-3%	?	?	.	1
CN(C(=O)c1cc([N+](=O)[O-])ccc1NCc1cccnc1)c1ccccc1	-15%	-7%	0	-4%	.	0
Cc1ccc(CNc2ccc(O)cc2)cc1	-9%	?	?	?	18µM*	?
